Results reported in PubChem BioAssay (NCATS).
Inconclusive results are not listed. Calls of active or inactive are those of the source. Unless noted, calls follow the shape of the dose curve; as a rule, active = well fitted curve in the direction sought with a large enough effect; inconclusive = small, poorly fitted or top-dose-only effect, or another doubt; inactive = no such curve, though single readings can be large; an effect the other way counts as inactive or inconclusive.

Legend:
[1] = Cell Viability - BJ (AID 421; calls by dose curve;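 also: potency is read from the fitted curve at half-maximal effect; cells exposed to compound for 40 hours at 37 °C before readout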); details: BJ fibroblast viability, qHTS
Procedure, shortened: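 Cytotoxicity in human BJ foreskin fibroblasts is scored as loss of cellular ATP after a 40-hour exposure, measured by luciferase luminescence. Controls are DMSO and 100 uM tamoxifen.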

[2] = Cell Viability - Jurkat (AID 426;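 active = dose-dependent loss of cell ATP signal giving a full or clear fitted curve, ranked by lower potency value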; also: potency is read from the fitted curve at half-maximal effect); details: qHTS
Procedure, shortened: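 Seed 5000 Jurkat E6-1 cells/well; add compound; incubate 40 hr at 37 °C; add CellTiter-Glo; wait 20 min at room temperature; read luminescence. Fit concentration-response with Hill equation for AC50.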

[3] = Cell Viability - Hek293 (AID 427;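 active = compounds whose dose-response curve shows a full or clear partial loss of cell viability, called from curve shape rather than a numeric limit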;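 also: potency is read from the fitted curve at half-maximal effect; cells exposed to compound for 40 hours at 37 °C before reading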); details: qHTS
Procedure, shortened: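 qHTS, human embryonic kidney (adenovirus-transformed) cells; 40 hr cpd, 37 °C; CellTiter-Glo ATP luminescence. Norm: DMSO = 0, 100 uM tamoxifen = 100% inhibition. Hill-fit AC50.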

[4] = Cell Viability - HepG2 (AID 433; calls by dose curve;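 also: potency is read from the fitted curve at half-maximal effect; potency for ATP loss meaning cytotoxicity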); details: qHTS
Procedure, shortened: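 HepG2 cells, 1500 per well, treated 40 hr at 37 °C in complete medium; viability from intracellular ATP by CellTiter-Glo luminescence. Normalized to DMSO and 100 uM tamoxifen; AC50 from Hill fit of qHTS concentration-response.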

[5] = Cell Viability - MRC5 (AID 434; calls by dose curve;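 also: potency is read from the fitted curve at half-maximal effect; potency reflects cytotoxicity seen as loss of intracellular ATP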); details: MRC5 lung fibroblast viability, qHTS
Procedure, shortened: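 MRC5 normal human lung fibroblasts, 1500 cells/well, exposed to compound for 40 hr at 37 C. Cellular ATP was read by CellTiter-Glo luminescence; data normalized to DMSO and 100 uM tamoxifen, with AC50 from Hill fits.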

[6] = Cell Viability - SK-N-SH (AID 435; calls by dose curve;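 also: potency is read from the fitted curve at half-maximal effect; compound exposure lasted 40 h at 37 °C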); details: SK-N-SH neuroblastoma cell viability qHTS
Procedure, shortened: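 SK-N-SH neuroblastoma cells (1500/well) treated 40 h at 37 °C in complete medium; viability read as cellular ATP by CellTiter-Glo luminescence. Normalized to DMSO and 100 uM tamoxifen; AC50 from Hill fits of qHTS concentration-response.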

[7] = target: Mitogen-activated protein kinase 10 (Mus musculus) (UniProt Q61831); assay: JNK3 AlphaScreen Assay (AID 530; active = well fitted curve in either direction with a large enough effect, not every such curve was filed as active;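 also: kinase came from lysate of stimulated human HepG2 cells; signal reports phosphorylation of biotinylated GST-cJun 1-79 at Ser73 with 10 µM ATP; % is scaled to controls: 0 for no effect and ±100 for the full control effect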); details: JNK3 lysate, c-Jun phosphorylation; series mostly up to 57.1 µM
Procedure, shortened: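 qHTS format: compounds tested as titrations against IL-1beta/TNF-alpha-activated HepG2 lysate JNK3 with biotin-GST-cJun substrate and 10 uM ATP at room temperature. Loss of anti-phospho-cJun AlphaScreen signal indicates inhibition.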

[8] = Cell Viability - N2a (AID 540); details: N2a mouse neuroblastoma cell viability; activity change, negative = cytotoxicity: at 92.2 µM (top of the series);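 also: plate controls were DMSO alone for no effect and tamoxifen control for full effect; nearly all actives have a fitted effect of over 45% in size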
Procedure, shortened: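 First, 1500 N2a cells per well incubate 5 hr at 37 °C; next, compounds are added and incubated 40 hr at 37 °C; finally CellTiter-Glo is added and luminescence read after 20 min, with AC50 derived by Hill modeling.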

[9] = Cell Viability - NIH 3T3 (AID 541); details: NIH 3T3 cell viability, qHTS; activity change, negative = cytotoxicity: at 92.2 µM (top of the series);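 also: plate controls were DMSO alone for no effect and tamoxifen positive control for full effect; nearly all actives have a fitted effect of over 25% in size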
Procedure, shortened: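 AC50 values reflect concentration-dependent loss of intracellular ATP in NIH 3T3 cells after 40 hr treatment in complete culture medium, quantified by luciferase-based luminescence.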

[10] = Cell Viability - HUV-EC-C (AID 542); details: HUV-EC-C endothelial cell viability, qHTS; series mostly up to 92.2 µM; also: % is scaled to controls: 0 for no effect and ±100 for the full control effect; nearly all actives have a fitted effect of over 35% in size
Procedure, shortened: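 Decrease in cellular ATP, quantified by luciferase luminescence, reflects toxicity in normal human vascular endothelial HUV-EC-C cells given compound for 40 hr in complete culture medium. Values are AC50s from concentration-response curves.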

[11] = Cell Viability - H-4-II-E (AID 543); details: H-4-II-E rat hepatoma viability; series mostly up to 92.2 µM; also: % is scaled to controls: 0 for no effect and ±100 for the full control effect; nearly all actives have a fitted effect of over 35% in size
Procedure, shortened: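 Here, cytotoxicity is measured in the rat hepatoma line H-4-II-E as loss of intracellular ATP after 40 hr compound treatment, detected by luciferase luminescence.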

[12] = Cell Viability - Renal Proximal Tubule (AID 545); details: renal proximal tubule cells viability, primary cells of rat origin; series mostly up to 91.7 µM; also: nearly all actives have a fitted effect of over 40% in size
Procedure, shortened: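 Rat renal proximal tubule primary cells, 1000/well, exposed to compounds for 40 hr at 37 °C in complete medium; cellular ATP read by CellTiter-Glo luminescence. AC50 from concentration-response fitted with standard Hill equation.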

[13] = Cell Viability - Mesenchymal (AID 546); details: mesenchymal cells viability, qHTS; series mostly up to 91.7 µM;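 also: cells exposed to compound for 40 hours before reading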
Procedure, shortened: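 Human kidney mesenchymal cells from normal renal glomeruli, 1000 cells/well, rested 5 hr at 37 °C, then treated 40 hr at 37 °C in complete medium. Cellular ATP read by CellTiter-Glo luminescence; AC50 from Hill-equation fits.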

[14] = Cellular Toxicity (caspase-3) HepG2 (AID 654); details: HepG2 caspase-3 activation, luminescence; series mostly up to 92.2 µM;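 also: cells exposed to compound for 16 hours before reading; 0% = DMSO alone and 100% = caspase signal from 100 µM tamoxifen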
Procedure, shortened: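 qHTS, HepG2, 1500 cells/well, complete medium; cpd 16 h 37 °C; Caspase-Glo 3/7, 20 min RT; lum. Norm: DMSO vs 100 uM tamoxifen; AC50 Hill fit.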

[15] = Cellular Toxicity (caspase-3) HUV-EC-C (AID 656); details: HUV-EC-C cells, caspase-3 activation (apoptosis), vehicle = 0, 100 µM tamoxifen = 100%; series mostly up to 92.2 µM
Procedure, shortened: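 HUV-EC-C cells (1000/well) in complete medium, compound-treated 16 h at 37 °C; caspase-3/7 activity read by Caspase-Glo 3/7 luminescence. Normalized to DMSO (basal) and 100 uM tamoxifen (100%); AC50 from Hill-equation concentration-response fits.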

[16] = Cellular Toxicity (caspase-3) SHSY5Y (AID 657); details: SH-SY5Y caspase-3 activation, DMSO zero, 10 µM staurosporine = 100%; series mostly up to 91.7 µM
Procedure, shortened: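 SH-SY5Y human neuroblastoma cells, 1500/well, exposed to compound for 16 hours at 37 °C in complete medium. Caspase-3/7 activity read by Caspase-Glo luminescence after 1 hr at room temperature, normalized to DMSO and 10 uM staurosporine; AC50 from Hill fit.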

[17] = Cellular Toxicity (caspase-3) BJ (AID 658); details: BJ fibroblasts, luminescence, normalized: DMSO 0%, staurosporine 100%; series mostly up to 91.7 µM
Procedure, shortened: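 BJ human foreskin fibroblasts, 1000 cells/well, treated 16 hours at 37 °C in complete medium; caspase 3/7 activity by Caspase-Glo luminescence after 1 hr at room temperature. Normalized to DMSO and 10 uM staurosporine; AC50 from Hill fits.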

[18] = Cellular Toxicity (caspase-3) MRC-5 (AID 659); details: MRC-5 cells, luminescence, normalized: DMSO 0%, 10 µM staurosporine 100%; series mostly up to 91.7 µM
Procedure, shortened: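 MRC-5 human normal lung fibroblasts, 1500 cells/well, treated 16 h at 37 °C in complete medium. Caspase 3/7 measured by Caspase-Glo luminescence after 1 h at room temperature. Normalized to DMSO and 10 uM staurosporine; AC50 from Hill fit.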

[19] = Cellular Toxicity (caspase-3) Jurkat (AID 655); details: Jurkat caspase-3 activation, luminescence; caspase-3 activation: at 92.2 µM (top of the series), DMSO = 0%, tamoxifen = 100%;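 also: cells exposed to compound for 16 h at 37 °C before reading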
Procedure, shortened: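 Jurkat cells (5000/well) in complete medium exposed 16 h at 37 C; caspase-3/7 activity read by Caspase-Glo luminescence after 20 min at room temperature. Normalized to DMSO and 100 uM tamoxifen; AC50 from Hill fits.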

[20] = Cell Viability - SH-SY5Y (AID 544); details: SH-SY5Y neuroblastoma cell viability; viability change, negative = cytotoxic: at 92.2 µM (top of the series); also: nearly all actives have a fitted effect of over 55% in size
Procedure, shortened: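 Cytotoxicity is scored as a concentration-dependent fall in intracellular ATP in human SH-SY5Y cells treated 40 hr in complete culture medium. Potency is expressed as AC50 from a Hill equation fit.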

CC1(N)CCC(C(C)(C)N)CC1 (stereo not given)
inactive: Potency [1] > 92 µM | Potency [2] > 92 µM | Potency [3] > 92 µM | Potency [4] > 92 µM | Potency [5] > 92 µM | Potency [6] > 92 µM | outcome [7] | activity change, negative = cytotoxicity [8] -2.82% | Potency [9] | Potency [10] | Potency [11] | Potency [12] | Potency [13] | Potency [14] | outcome [15] | outcome [16] | outcome [17] | outcome [18]

CCCC(C)CO (stereo not given)
inactive: Potency [1] > 92 µM | Potency [2] > 92 µM | Potency [3] > 92 µM | Potency [4] > 92 µM | Potency [5] > 92 µM | Potency [6] > 92 µM | outcome [7] | activity change, negative = cytotoxicity [8] 3.82% | Potency [9] | Potency [10] | Potency [11] | Potency [12] | Potency [13] | Potency [14] | caspase-3 activation [19] 0.921% | outcome [15] | outcome [16] | outcome [17] | outcome [18]

Clc1cc(Cl)cc(Cl)c1
inactive: Potency [1] > 92 µM | Potency [2] > 92 µM | Potency [3] > 92 µM | Potency [4] > 92 µM | Potency [5] > 92 µM | Potency [6] > 92 µM | outcome [7] | activity change, negative = cytotoxicity [8] 4.86% | Potency [9] | Potency [10] | Potency [20] | Potency [12] | Potency [13] | Potency [14] | caspase-3 activation [19] 0.897% | outcome [15] | outcome [16] | outcome [17] | outcome [18]

C=C(C)C(=O)OC
inactive: Potency [1] > 92 µM | Potency [2] > 92 µM | Potency [3] > 92 µM | Potency [4] > 92 µM | Potency [5] > 92 µM | Potency [6] > 92 µM | outcome [7] | activity change, negative = cytotoxicity [8] 2.46% | Potency [9] | Potency [10] | Potency [11] | Potency [12] | Potency [13] | Potency [14] | outcome [15] | outcome [16] | outcome [17] | outcome [18]

Nc1cccc(O)c1
inactive: Potency [1] > 92 µM | Potency [2] > 92 µM | Potency [3] > 92 µM | Potency [4] > 92 µM | Potency [5] > 92 µM | Potency [6] > 92 µM | outcome [7] | activity change, negative = cytotoxicity [8] 4.14% | Potency [9] | Potency [10] | Potency [11] | Potency [12] | Potency [13] | caspase-3 activation [19] 0.69% | outcome [15] | outcome [16] | outcome [17] | outcome [18]

C=CCn1c(=O)n(CC=C)c(=O)n(CC=C)c1=O
inactive: Potency [1] > 92 µM | Potency [2] > 92 µM | Potency [3] > 92 µM | Potency [4] > 92 µM | Potency [5] > 92 µM | Potency [6] > 92 µM | outcome [7] | activity change, negative = cytotoxicity [8] 0.0467% | Potency [9] | Potency [10] | Potency [20] | Potency [12] | Potency [13] | Potency [14] | caspase-3 activation [19] -0.997% | outcome [15] | outcome [16] | outcome [17] | outcome [18]

O=C(O)c1c(Cl)cccc1Cl
inactive: Potency [1] > 92 µM | Potency [2] > 92 µM | Potency [3] > 92 µM | Potency [4] > 92 µM | Potency [5] > 92 µM | Potency [6] > 92 µM | outcome [7] | activity change, negative = cytotoxicity [8] -6.78% | Potency [9] | Potency [10] | Potency [11] | Potency [12] | Potency [13] | caspase-3 activation [19] 0.737% | outcome [15] | outcome [16] | outcome [18]

Clc1ccccn1
inactive: Potency [1] > 92 µM | Potency [2] > 92 µM | Potency [3] > 92 µM | Potency [4] > 92 µM | Potency [5] > 92 µM | Potency [6] > 92 µM | outcome [7] | activity change, negative = cytotoxicity [8] -19.1% | Potency [9] | Potency [10] | Potency [11] | Potency [12] | Potency [13] | Potency [14] | caspase-3 activation [19] -1.1% | outcome [15] | outcome [16] | outcome [17] | outcome [18]

c1ccsc1
inactive: Potency [1] > 92 µM | Potency [2] > 92 µM | Potency [3] > 92 µM | Potency [4] > 92 µM | Potency [5] > 92 µM | Potency [6] > 92 µM | outcome [7] | activity change, negative = cytotoxicity [8] -9.01% | Potency [9] | Potency [10] | Potency [11] | Potency [13] | Potency [14] | caspase-3 activation [19] 0.61% | outcome [15] | outcome [16] | outcome [17] | outcome [18]

N#Cc1ccccc1
inactive: Potency [1] > 92 µM | Potency [2] > 92 µM | Potency [3] > 92 µM | Potency [4] > 92 µM | Potency [5] > 92 µM | Potency [6] > 92 µM | outcome [7] | activity change, negative = cytotoxicity [8] 6.76% | Potency [9] | Potency [10] | Potency [20] | Potency [12] | Potency [13] | Potency [14] | caspase-3 activation [19] -1.39% | outcome [15] | outcome [16] | outcome [17] | outcome [18]

CN(C)c1cccc(O)c1
inactive: Potency [1] > 92 µM | Potency [2] > 92 µM | Potency [3] > 92 µM | Potency [4] > 92 µM | Potency [5] > 92 µM | Potency [6] > 92 µM | outcome [7] | activity change, negative = cytotoxicity [8] -1.51% | Potency [9] | Potency [10] | Potency [11] | Potency [12] | Potency [13] | Potency [14] | caspase-3 activation [19] -0.572% | outcome [15] | outcome [16] | outcome [18]

Nc1nc2ccccc2[nH]1
inactive: Potency [1] > 92 µM | Potency [2] > 92 µM | Potency [3] > 92 µM | Potency [4] > 92 µM | Potency [5] > 92 µM | Potency [6] > 92 µM | outcome [7] | activity change, negative = cytotoxicity [8] -3.92% | Potency [9] | Potency [10] | Potency [20] | Potency [12] | Potency [13] | caspase-3 activation [19] 10.5% | outcome [15] | outcome [16] | outcome [17] | outcome [18]
